The list is not random: actives were taken first. Their share in the collection is about 0.89%.
BJeLR viab HTS – BJeLR cell viability reduction; BJeLR fibroblasts viability, CellTiterGlo ATP luminescence, 48 h; HRASV12, hTERT and SV40 LT/ST transformed; viability loss activity score, % (no concentration beside the values); actives 0.64% (n = 30,000); AID 2275; in the data active means viability loss activity score above about 50%;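 further: higher score means fewer live cells and less ATP luminescence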
A1 inh – A1 inhibition; actives 0.51% (n = 21,000); caspase activation, % (no concentration beside the values); MEF A1-2A-BIM cells, caspase-Glo luminescence, 3 h; percent of clofoctol signal, DMSO as zero;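 active means most replicate scores above 10, or exactly half above 10 with mean activity above 10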;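 further: effector caspase 3 and 7 activity cleaving a DEVD luciferin substrate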
Active calls of the source: *; x = no result given.

SMILES	BJeLR viab HTS	A1 inh
COc1ccc2c3c1O[C@H]1[C@@H](O)CC=C4[C@@H](C2)N(C)CC[C@]431	-2	0
CCC(C)[C@H]1O[C@]2(C=C[C@@H]1C)C[C@@H]1C[C@@H](C/C=C(\C)[C@@H](OC3C[C@H](OC)C(O[C@H]4C[C@H](OC)[C@@H](O)[C@H](C)O4)[C@H](C)O3)[C@@H](C)/C=C/C=C3\CO[C@@H]4[C@H](O)C(C)=C[C@@H](C(=O)O1)[C@]34O)O2 (stereo partly drawn)	-4	0
Cc1nc(-c2ccccc2)nc(OC(=O)N(C)C)c1Oc1cccc(C(F)(F)F)c1	3	0
CCc1ccc(CN2CCN(Cc3ccc(CC)cc3)CC2)cc1	4	0
CCCc1nc(-c2ccccn2)nc(OC(=O)N(C)C)c1Cc1c(F)cccc1Cl	-4	0
COc1cccc(N2CCNCC2)c1	3	x
COCc1cc(OC(=O)N(C)C)nc(COc2ccc(Cl)cc2)n1	4	1
NCCC1COc2ccccc2O1 (stereo not drawn)	-2	x
CC(C)(C)c1cc(C=C(C#N)C#N)cc(Br)c1O	8	-1
O=C(CCNS(=O)(=O)c1ccccc1)Nc1ccc(Br)cc1C(=O)c1ccccc1	7	-1
Brc1cccc(CN2CCN(Cc3cccc(Br)c3)CC2)c1	9	0
C=CC(C)(C)[C@]12C=C(OC)C(=O)N3/C(=C/c4cnc[nH]4)C(=O)N[C@@]31N(OC)c1ccccc12	0	0
CSc1nc(-c2ccc(Cl)cc2)nn1C(=O)N(C)C	-2	-1
Cc1ccccc1CN1CCN(C(C)C)CC1	-3	0
COC(=O)[C@@]1(O)C[C@@H]2O[C@@]1(C)n1c3ccccc3c3c4c(c5c6ccccc6n2c5c31)C(=O)NC4	x	13*
Cc1cc(OCC(=O)N(C)C)c2c3c(c(=O)oc2c1)CCCC3	-8	0
O=C(O)c1[nH]c2ccc(Cl)cc2c1CC(=O)N1CCC2(CC1)OCCO2	2	x
Cc1cc(-n2c(=S)[nH]c3ccccc3c2=O)ccc1Br	1	1
C[C@H]1OC(O[C@H]2[C@@H](O)CC(O[C@H]3[C@@H](O)C[C@H](O[C@H]4CC[C@]5(C)C6CC[C@]7(C)[C@@H](C8=CC(=O)OC8)[C@@H](O)C[C@]7(O)[C@@H]6CC[C@@H]5C4)O[C@@H]3C)O[C@@H]2C)C[C@H](O)C1O (stereo partly drawn)	98*	0
O=C(c1ccc2nc(N3CCCCC3)sc2c1)N1CCC2(CC1)OCCO2	6	-1
CO[C@H]1C[C@H](OC2CCC3(C)C4CCC5(C)C(C6=CC(=O)OC6)CC(OC(C)=O)C5(O)C4CC[C@H]3C2)O[C@@H](C)[C@@H]1O (stereo partly drawn)	99*	0
CN1CCc2nc(SCc3cccc(Cl)c3)c(C#N)cc2C1	1	x
COc1cc(C)c(Oc2cc(C)cc(O)c2)c(O)c1	-9	0
CN[C@@H]1C[C@@]2(C)O[C@@H]([C@@H]1OC)n1c3ccccc3c3c4c(c5c6ccccc6n2c5c31)C(=O)NC4	127*	84*
CN(C(=O)c1ccc(Cl)cc1)c1ccc(Cl)cc1C(=O)c1ccccc1	2	0
SMILES	BJeLR viab HTS	A1 inh
CC(C)(C)c1nc2ccccc2c(=O)n1-c1ccc(F)cc1F	7	0
N#CC(C#N)=NNc1ccc(OC(F)(F)F)cc1	86*	-3
COc1cc2c(c(OC)c1OC)-c1cc3c(cc1[C@H](OC(C)=O)[C@H]1COC(=O)[C@@H]1C2)OCO3	60*	3
C[C@@H]1O[C@@H](O[C@@H]2C=C3CCC4C(CC[C@]5(C)[C@@H](c6ccc(=O)oc6)CC[C@]45O)[C@@]3(C)CC2)[C@H](O)[C@H](O)[C@H]1O (stereo partly drawn)	121*	1
C[C@@H]1O[C@@H](O[C@@H]2C=C3CC[C@@H]4C(CC[C@]5(C)[C@@H](c6ccc(=O)oc6)CC[C@]45O)[C@@]3(C)CC2)[C@H](O)[C@H](O)[C@H]1O (stereo partly drawn)	99*	0
CCN1CC2(COC)CCC(O)C34C5CC6C(OC)CC(O)(C5C6O)C(C(OC)C23)C14 (stereo not drawn)	3	0
COc1cc2c(cc1O)C1Cc3ccc(OC)c(O)c3CN1CC2 (stereo not drawn)	5	0
O=C(Nc1ccc2c(C(F)(F)F)cc(=O)oc2c1)c1cc(Cl)cc(Cl)c1	-1	-1
CO[C@H]1[C@H](O)[C@H](O[C@H]2CC[C@]3(C)C4CC[C@]5(C)[C@H](C6=CC(=O)OC6)CC[C@]5(O)C4CC[C@@H]3C2)O[C@@H](C)[C@@H]1O[C@@H]1O[C@H](CO[C@@H]2O[C@H](CO)[C@@H](O)[C@H](O)[C@H]2O)[C@@H](O)[C@H](O)[C@H]1O (stereo partly drawn)	100*	-1
c1ccc2c(c1)cc1ccc3cccc4ccc2c1c34	-4	1
CCN(CC)CCc1c(C)c2ccc(O)cc2oc1=O	-1	2
N#CC1(P(=S)(c2ccccc2)c2ccccc2)CCCC1	-1	-2
C=C1[C@@H](C)[C@H]2[C@H](Cc3ccccc3)NC(=O)[C@]23[C@H](OC(C)=O)C=C[C@](C)(O)C(=O)[C@@H](C)C/C=C/[C@H]3[C@@H]1O	20	16*
CC(=O)NCC1CCCN2CCCCC12 (stereo not drawn)	3	1
C[CH2][Hg][S]c1ccccc1C(=O)O	142*	2
S=C(Nc1ccccc1)N1CCCCC1c1cccnc1 (stereo not drawn)	-7	1
COC1CC(OC2CCC3(C)C(CCC4C3CCC3(C)C(C5=CC(=O)OC5)C(OC(C)=O)CC43O)C2)OC(C)C1OC1OC(COC2OC(CO)C(O)C(O)C2O)C(O)C(O)C1O (stereo not drawn)	96*	0
O=C1c2ccccc2-c2cccc3cccc1c23	74*	0
CC(=O)OC[C@]12C[C@H](O)C(C)=C[C@H]1O[C@@H]1[C@H](O)[C@@H](OC(C)=O)[C@@]2(C)[C@]12CO2	119*	13*
C[C@@H]1O[C@@H](O[C@H]2[C@H](O)[C@@H](O)[C@H](O[C@@H]3C=C4CC[C@@H]5C(CC[C@]6(C)[C@@H](c7ccc(=O)oc7)CC[C@]56O)[C@@]4(C)CC3)O[C@@H]2CO)[C@H](O)[C@H](O)[C@H]1O (stereo partly drawn)	125*	2
C=C1[C@@H](C)[C@H]2[C@H](Cc3ccccc3)NC(=O)[C@]23OC(=O)/C=C\[C@H](O)CCC[C@@H](C)C/C=C/[C@H]3[C@@H]1O	39	30*
CC[C@@]1(O)C(=O)OCc2c1cc1n(c2=O)-c2cc3ccccc3nc2C1	121*	0
CC(=O)OC1CCC2(C)C(=CCC3C4CCC(=O)C4(C)CCC32)C1 (stereo not drawn)	-1	-1
COc1ccc2c(c1OC)C(=O)O[C@H]2[C@@H]1c2cc3c(cc2CCN1C)OCO3	1	-1
CC(=O)OC[C@]12CCC(C)=C[C@H]1O[C@@H]1[C@H](O)[C@@H](OC(C)=O)[C@@]2(C)[C@]12CO2	122*	16*
SMILES	BJeLR viab HTS	A1 inh
Cc1ccc(NC(=O)c2cccc(OC(=O)N(C)c3ccccc3)c2)cc1C	0	-2
COc1ccc2c(c1OC)C(=O)O[C@@H]2[C@@H]1c2cc3c(cc2CCN1C)OCO3	-9	-1
O=c1c2ccccc2[nH]c(=S)n1-c1cc(C(F)(F)F)cc(C(F)(F)F)c1	-1	1
CC1=CC2OC3[C@H](O)C[C@@](C)([C@]34CO4)[C@@]2(CO)[C@H](O)C1=O (stereo partly drawn)	74*	3
O=C1CCCC2C3CC(CN12)[C@@H]1CCCCN1C3 (stereo partly drawn)	-8	1
CO[C@H]1[C@H](O)[C@H](O[C@H]2CC[C@]3(C)C4CC[C@]5(C)C(C6=CC(=O)OC6)CC[C@]5(O)C4CC[C@@H]3C2)O[C@@H](C)[C@@H]1O (stereo partly drawn)	111*	1

Assay outcomes: PubChem BioAssay, Broad Institute
